Calls of active or inactive are those of the source.

Experiment [1] in a line: small molecules captured by biotinylated probe aFSTL3 – biochemical, small-molecule microarray, fluorescence 635/667, stem cell growth factor project, primary screen (AID 1064).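 Note: measures binding of the biotinylated anti-FSTL3 antibody to printed compounds.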 The settings on record: higher = more signal.
Experiment [2] is described as follows: binders from COS7 lysate, DM2A8 probe, primary screen, torsin A project, cell lysate, small-molecule microarray, fluorescence 635/667 (AID 1065). The settings on record: higher = more signal, COS7 lysate expressing mutant human TOR1A.
A short description of experiment [3]: small molecules captured by biotinylated probe aFGF2 – biochemical, small-molecule microarray, fluorescence 635/667, stem cell growth factor project, primary screen (AID 1067).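 Note: measures binding of biotinylated aFGF2 protein to printed compounds on slides; z-score merges feature fluorescence and signal-to-noise across triplicate slides.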 As to conditions: higher = more signal.
Experiment [4] can be described thus: small molecules captured by biotinylated probe aFGF10 – biochemical, small-molecule microarray, fluorescence 635/667, stem cell growth factor project, primary screen (AID 1071).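 Note: score merges 667 nm spot intensity and signal to noise from triplicate slides.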 As to conditions: higher = more signal.
The target in experiment [5] is Neurogenic locus notch homolog protein 2 (Homo sapiens) (UniProt Q04721). In words: small molecules binding Notch2 protein – biochemical, small-molecule microarray, 635 nm fluorescence, stem cell growth factors, primary screen (AID 1073). The settings on record: higher = more signal.
Experiment [6] addresses Pro-neuregulin-1, membrane-bound isoform (Homo sapiens) (UniProt Q02297). The experiment is described as follows: small molecules binding neuregulin-1 protein – biochemical, small-molecule microarray, fluorescence 635/667, psychiatric disease protein project, primary screen (AID 1075).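 Note: score combines 667 nm spot fluorescence with signal to noise.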 As to conditions: NRG1 binding, 635 nm fluorescence, higher = more signal.
The test system of experiment [7] is Neuregulin-1 EGF-like domain. In words: small molecules binding NRG1 EGF domain – biochemical, small-molecule microarray, 635 nm fluorescence, primary screen (AID 1081).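 Note: binding of the protein to compounds printed on small-molecule microarray slides.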 As to conditions: higher = more signal.
Experiment [8] can be described thus: FRG1 expression reporter modulators in myotubes – cell-based, C2C12 myotubes, firefly/Renilla luciferase, luminescence, FRG1 inhibition for FSHD, primary screen (AID 1084). The settings on record: FRG1 promoter luciferase, higher = more signal, called active from +8 up or from −8 down.
Experiment [9] is described as follows: small molecules captured by biotinylated probe aFST – biochemical, small-molecule microarray, fluorescence 635/667, stem cell growth factor project, primary screen (AID 1086).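 Note: score merges 667 nm fluorescence with signal-to-noise of each printed compound spot.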 As to conditions: higher = more signal.
Experiment [10] in a line: binders of probe aHhip on microarray, primary screen, stem cell growth factor project, biochemical, small-molecule microarray, fluorescence 635/667 (AID 1087).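 Note: score merges spot fluorescence at 667nm with spot signal to noise ratio.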 The settings on record: higher = more signal.
For experiment [11], the system named is PRMT1 (protein arginine N-methyltransferase 1). In words: small molecules binding arginine methyltransferase PRMT1 – biochemical, small-molecule microarray, 635 nm fluorescence, primary screen (AID 1088).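 Note: binding of Prmt1 protein to compounds spotted on small-molecule microarray slides.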 As to conditions: higher = more signal.
The nature of experiment [12]: growth effects on S. cerevisiae YJM789 – YJM789 clinical isolate, OD600, 24 h, basal, primary screen (AID 1089).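 Note: growth of clinical yeast isolate S. cerevisiae YJM 789 seeded 1000 cells per well; test concentration not given here.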 As to conditions: higher = more signal, called active from +8 up or from −8 down.
The nature of experiment [13]: S. pombe growth modifiers, basal conditions – strain 972, OD600, 24 h, no modulator, primary screen (AID 1090).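 Note: basal condition with compound alone and no growth modifier present; test concentration not given here.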 As to conditions: S. pombe 972 growth, higher = more signal, called active from +8 up or from −8 down.
Experiment [14] is described as follows: budding yeast growth modifiers under rapamycin – strain BY4716, OD600, 96 h, primary screen (AID 1091). Note: test concentration not given here. As to conditions: S. cerevisiae BY4716 + rapamycin, higher = more signal, called active from +8 up or from −8 down.
In experiment [15] the target is Torsin-1A-interacting protein 2 (Homo sapiens) (UniProt Q8NFQ8). The experiment is described as follows: small molecules binding lysate-expressed LULL1 – cell lysate, human LULL1 lysate, 635/667 nm fluorescence, primary screen (AID 1092).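 Note: score merges per-feature 667 nm fluorescence with signal-to-noise.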 As to conditions: small-molecule microarray, hLULL1 lysate binding, 635 nm fluorescence; higher = more signal.
Experiment [16] is described as follows: optical density change of DRC41 E. coli – strain DRC41, OD650, 24 h, E. coli filamentation project, primary screen (AID 1093).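 Note: MC1000 strain lacking acrAB efflux and sulA so SOS filamentation is blocked; test concentration not given here.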 The settings on record: E. coli DRC41 growth, higher = more signal, called active from +8 up or from −8 down.
Experiment [17] in a line: probe aLefty2 binding to arrayed compounds – biochemical, biotinylated probe, 635/667 nm fluorescence, primary screen (AID 1094).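 Note: score merges spot fluorescence near 667 nm with spot signal-to-noise ratio.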 As to conditions: small-molecule microarray, higher = more signal.
Experiment [18] concerns Noggin (protein binding on small-molecule microarray). The experiment is described as follows: small molecules binding Noggin protein – biochemical, 635/667 nm fluorescence, primary screen (AID 1095).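 Note: score merges 667 nm feature fluorescence with signal to noise over triplicate slides.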 As to conditions: 635 nm fluorescence, higher = more signal.
Experiment [19] deals with Neurogenic locus notch homolog protein 3 (Homo sapiens) (UniProt Q9UM47). The experiment is described as follows: small molecules binding NOTCH3 protein – biochemical, 635/667 nm fluorescence, primary screen (AID 1096). The settings on record: small-molecule microarray, 635 nm fluorescence, higher = more signal.
Experiment [20] is described as follows: probe aEGFR binding to arrayed compounds – biochemical, biotinylated probe, 635/667 nm fluorescence, primary screen (AID 1097).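 Note: probe is a biotinylated anti-EGFR antibody binding compounds printed on slides; score combines fluorescence near 667 nm and signal to noise of each spot.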 As to conditions: small-molecule microarray, higher = more signal.

Sequence of Pro-neuregulin-1, membrane-bound isoform (Homo sapiens) (Q02297 whole entry, looked up, the tested form may be a part, canonical isoform): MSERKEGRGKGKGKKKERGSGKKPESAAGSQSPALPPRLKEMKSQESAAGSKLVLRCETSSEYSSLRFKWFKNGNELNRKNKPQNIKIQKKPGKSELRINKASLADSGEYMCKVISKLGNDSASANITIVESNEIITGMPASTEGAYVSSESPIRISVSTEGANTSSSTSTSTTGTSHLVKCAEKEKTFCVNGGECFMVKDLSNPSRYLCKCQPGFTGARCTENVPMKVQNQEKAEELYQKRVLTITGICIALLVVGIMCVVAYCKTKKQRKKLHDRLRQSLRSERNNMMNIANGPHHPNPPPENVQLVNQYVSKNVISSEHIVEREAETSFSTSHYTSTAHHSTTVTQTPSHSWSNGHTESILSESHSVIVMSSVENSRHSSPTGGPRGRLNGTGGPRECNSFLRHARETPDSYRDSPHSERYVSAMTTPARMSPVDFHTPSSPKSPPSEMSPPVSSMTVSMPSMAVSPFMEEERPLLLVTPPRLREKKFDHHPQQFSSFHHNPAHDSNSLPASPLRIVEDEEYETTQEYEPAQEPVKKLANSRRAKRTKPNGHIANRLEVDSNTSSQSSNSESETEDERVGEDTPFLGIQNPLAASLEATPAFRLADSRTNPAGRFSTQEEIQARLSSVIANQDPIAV
Sequence of Torsin-1A-interacting protein 2 (Homo sapiens) (Q8NFQ8 whole entry, looked up): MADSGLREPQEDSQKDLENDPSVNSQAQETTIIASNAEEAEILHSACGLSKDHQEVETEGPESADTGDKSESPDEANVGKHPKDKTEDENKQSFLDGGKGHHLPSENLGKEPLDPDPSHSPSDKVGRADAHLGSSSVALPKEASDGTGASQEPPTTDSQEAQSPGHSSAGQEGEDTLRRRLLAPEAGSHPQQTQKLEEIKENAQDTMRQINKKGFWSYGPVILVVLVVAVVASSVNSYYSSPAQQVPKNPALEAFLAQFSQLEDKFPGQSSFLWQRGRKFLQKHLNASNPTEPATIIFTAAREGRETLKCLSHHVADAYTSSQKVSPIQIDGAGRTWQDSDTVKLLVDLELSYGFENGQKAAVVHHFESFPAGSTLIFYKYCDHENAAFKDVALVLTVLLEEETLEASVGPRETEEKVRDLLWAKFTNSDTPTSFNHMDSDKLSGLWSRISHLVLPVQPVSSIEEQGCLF
Sequence of Neurogenic locus notch homolog protein 3 (Homo sapiens) (Q9UM47 whole entry, looked up): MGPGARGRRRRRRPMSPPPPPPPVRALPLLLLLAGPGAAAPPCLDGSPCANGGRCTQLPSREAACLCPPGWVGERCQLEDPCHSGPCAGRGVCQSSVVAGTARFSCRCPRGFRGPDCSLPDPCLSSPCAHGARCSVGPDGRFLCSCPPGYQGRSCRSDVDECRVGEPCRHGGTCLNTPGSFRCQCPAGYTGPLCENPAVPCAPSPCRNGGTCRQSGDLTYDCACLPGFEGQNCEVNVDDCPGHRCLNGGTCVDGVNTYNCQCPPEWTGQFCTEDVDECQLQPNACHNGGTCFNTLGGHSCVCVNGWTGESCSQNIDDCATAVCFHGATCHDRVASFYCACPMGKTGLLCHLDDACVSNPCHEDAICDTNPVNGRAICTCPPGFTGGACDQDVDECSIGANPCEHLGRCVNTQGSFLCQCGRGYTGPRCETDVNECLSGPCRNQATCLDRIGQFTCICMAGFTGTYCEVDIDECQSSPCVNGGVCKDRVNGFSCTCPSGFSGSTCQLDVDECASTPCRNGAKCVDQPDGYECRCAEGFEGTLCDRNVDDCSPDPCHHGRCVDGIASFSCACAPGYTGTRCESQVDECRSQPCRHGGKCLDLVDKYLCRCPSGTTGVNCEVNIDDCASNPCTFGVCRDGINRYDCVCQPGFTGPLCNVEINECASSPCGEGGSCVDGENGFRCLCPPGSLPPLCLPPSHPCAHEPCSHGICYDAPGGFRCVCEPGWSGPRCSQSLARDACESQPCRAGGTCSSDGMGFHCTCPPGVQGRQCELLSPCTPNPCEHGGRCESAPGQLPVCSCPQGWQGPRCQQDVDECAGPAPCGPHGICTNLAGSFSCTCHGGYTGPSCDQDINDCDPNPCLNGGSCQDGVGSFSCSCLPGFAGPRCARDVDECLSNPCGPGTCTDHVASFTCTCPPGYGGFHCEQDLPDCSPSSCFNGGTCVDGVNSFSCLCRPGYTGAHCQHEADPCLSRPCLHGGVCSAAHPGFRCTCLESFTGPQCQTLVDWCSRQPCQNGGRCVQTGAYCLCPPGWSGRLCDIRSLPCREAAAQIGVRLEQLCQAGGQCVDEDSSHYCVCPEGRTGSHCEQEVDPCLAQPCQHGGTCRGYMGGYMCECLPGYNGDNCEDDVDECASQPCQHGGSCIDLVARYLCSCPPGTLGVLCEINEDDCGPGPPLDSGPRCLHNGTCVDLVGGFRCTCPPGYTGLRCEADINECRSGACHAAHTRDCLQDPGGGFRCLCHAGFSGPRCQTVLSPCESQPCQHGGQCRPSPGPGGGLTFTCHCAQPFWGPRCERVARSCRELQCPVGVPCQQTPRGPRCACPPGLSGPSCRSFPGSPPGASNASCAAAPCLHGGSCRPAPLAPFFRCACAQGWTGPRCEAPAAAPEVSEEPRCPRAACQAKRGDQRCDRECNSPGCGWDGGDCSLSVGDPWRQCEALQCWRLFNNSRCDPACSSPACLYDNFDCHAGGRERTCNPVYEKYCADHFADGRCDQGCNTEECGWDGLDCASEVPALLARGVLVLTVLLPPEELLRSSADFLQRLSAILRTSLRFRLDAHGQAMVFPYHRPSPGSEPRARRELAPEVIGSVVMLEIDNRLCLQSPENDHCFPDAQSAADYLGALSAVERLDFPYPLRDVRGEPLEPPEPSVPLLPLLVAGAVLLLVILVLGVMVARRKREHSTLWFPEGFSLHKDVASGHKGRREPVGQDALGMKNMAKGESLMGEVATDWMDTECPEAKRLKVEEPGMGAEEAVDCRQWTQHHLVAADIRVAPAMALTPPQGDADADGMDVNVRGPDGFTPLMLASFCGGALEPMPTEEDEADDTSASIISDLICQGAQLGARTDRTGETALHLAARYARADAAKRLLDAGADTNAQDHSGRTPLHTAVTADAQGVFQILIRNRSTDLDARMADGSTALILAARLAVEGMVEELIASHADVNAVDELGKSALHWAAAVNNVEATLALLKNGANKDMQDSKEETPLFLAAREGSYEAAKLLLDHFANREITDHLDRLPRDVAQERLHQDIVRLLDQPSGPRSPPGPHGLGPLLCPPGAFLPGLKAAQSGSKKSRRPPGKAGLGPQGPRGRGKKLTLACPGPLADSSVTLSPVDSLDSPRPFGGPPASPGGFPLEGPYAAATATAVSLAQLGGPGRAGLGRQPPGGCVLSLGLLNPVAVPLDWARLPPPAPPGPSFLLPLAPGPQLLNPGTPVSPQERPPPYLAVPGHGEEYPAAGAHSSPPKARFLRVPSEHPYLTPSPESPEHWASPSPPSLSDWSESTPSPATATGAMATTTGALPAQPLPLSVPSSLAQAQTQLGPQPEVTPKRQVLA

For `C[C@H]1CC[C@@H](C(=O)O)N[C@@H]1c1ccc(C#Cc2ccccc2)cc1`, the composite z-score in [1] was -0.214; in experiment [2], 0.0872; in [3], 0.0166; in experiment [4], 0.505; in [5] it was 1.32; in experiment [6], 0.736. The composite z-score in experiment [7] is 1.24; in experiment [9], 0.316; in experiment [10], 0.176; in experiment [11], 1.52; in [15], 1.78; in experiment [17], -0.0615. The composite z-score came to 0.875 in experiment [18], 1.09 in [19] and 0.0651 in experiment [20]. In addition, the z-score in [8] is 3.31 (inactive); in experiment [12], -26.4 (active); in experiment [13], -21.1 (active); in experiment [14] it was -3.15 (inactive); in experiment [16] it was 0.161 (inactive).

Consider `CC1(C)O[C@H]2OC([C@H](O)CON3C(=O)c4ccccc4C3=O)[C@H](O)[C@H]2O1` (stereo not given in full), for which the composite z-score in experiment [1] was -0.437; in experiment [2] it was -0.0068; in experiment [3], -0.175; in [4], 0.0685; in experiment [5], 0.335; in [6], 0.166. In addition, the composite z-score is 0.0939 in experiment [7]; 0.169 in [9]; -0.374 in [10]; 0.318 in experiment [11]; -0.061 in experiment [15]; -0.0561 in experiment [17]. The composite z-score in [18] worked out at 0.441; in [19], 0.419; in [20] it was 0.0434. Further, the z-score in experiment [8] was 0.516 (inactive); in [12] it was -0.702 (inactive); in [13], -0.344 (inactive); in experiment [14], -0.425 (inactive); in experiment [16] it was 0.742 (inactive).

As to `CCc1cc2c(nc1CC)CCN(CCC(C)=NOC[C@@H](C)[C@H](OCc1ccccc1)C(C)C)C2`, the composite z-score in [1] was -0.251; in experiment [2] it was -0.176; in experiment [3], -0.226; in [4] it was -1.25; in experiment [5], -1.17; in experiment [6], -0.769. Besides, the composite z-score in [7] is -0.47; in experiment [9], -1.36; in experiment [10], -0.132; in experiment [11], 0.0757; in experiment [15], 0.198; in [17], -0.224. Further, the composite z-score in experiment [18] was -0.249; in experiment [19] it was -1.38; in experiment [20], -0.25. Also, the z-score was -0.856 (inactive) in experiment [8]; -2.41 (inactive) in experiment [12]; -4.16 (inactive) in experiment [13]; -1.32 (inactive) in experiment [14]; -0.966 (inactive) in [16].

`C=C(C)C(=O)OC[C@H]1CN2[C@@H](CC[C@@H](C)[C@@H]2c2ccc(Br)cc2)C(=O)O1`: the composite z-score in experiment [1] was -0.223; in experiment [2], 0.123; in experiment [3] it was -0.166; in experiment [4], 0.113; in experiment [5], -0.283; in [6] it was 0.199. For the same compound, the composite z-score in [7] was 0.0297; in experiment [9], -0.155; in [10], -0.0618; in [11], 0.164; in experiment [15] it was 0.162; in experiment [17], -0.166. In addition, the composite z-score was 0.195 in experiment [18], -0.775 in experiment [19] and -0.144 in experiment [20]. Moreover, the z-score in experiment [8] is 0.402 (inactive); in experiment [12], 0.0739 (inactive); in [13], -3.38 (inactive); in experiment [14], -0.424 (inactive); in experiment [16], 0.436 (inactive).

In the case of `CC(CCC(=O)OC[C@H]1O[C@H](C#Cc2ccccc2)C=C[C@@H]1Oc1ccc(C)cc1)=NO[C@H](C)c1cn([C@@H]2COC[C@H]2O)nn1`, the composite z-score in experiment [1] was -0.484; in experiment [2], 0.522; in experiment [3], -0.148; in experiment [4] it was 0.0898; in experiment [5], -0.31; in experiment [6], -0.0103. In addition, the composite z-score in experiment [7] was 0.452; in experiment [9] it was -0.0115; in experiment [10], -0.134; in experiment [11] it was 0.535; in experiment [15] it was 0.042; in experiment [17] it was -0.128. Moreover, the values for the composite z-score in [18], in [19] and in [20] were 0.375, -0.151 and -0.137, respectively. Moreover, the z-score in [8] was -1.03 (inactive); in experiment [12] it was -1.42 (inactive); in [13] it was -0.688 (inactive); in experiment [14], -0.0188 (inactive); in [16] it was -0.342 (inactive).

Consider `CCOC(=O)[C@H](CC(C)C)NC(=O)CCC1CC(OC(=O)NCCc2ccc(F)cc2)CC2(CCCC(COC(=O)NCc3cccc(C(F)(F)F)c3)O2)O1` (stereo not given in full), for which the composite z-score in experiment [1] is -0.17; in [2], 0.13; in [3], -0.0924; in [4], 0.983; in experiment [5], 1.14; in experiment [6], 0.806. Further, the composite z-score in experiment [7] was 1.16; in experiment [9], -0.0518; in experiment [10], -0.0102; in experiment [11], 1.49; in [15] it was 1.6; in experiment [17], -0.103. The figures for the composite z-score in experiment [18], in [19] and in experiment [20] were 0.584, 0.722 and 0.0199, respectively. Further, the z-score was -0.0179 (inactive) in [8]; 0.643 (inactive) in [12]; 0.58 (inactive) in experiment [13]; 0.603 (inactive) in [14]; 1.05 (inactive) in experiment [16].

As for `CCC1=NOC(CCC2CC(OC(=O)NCc3cccc4c3OCO4)CC3(CCCC(COC(=O)NCCc4ccc(Cl)cc4)O3)O2)C1` (stereo not given), the composite z-score is -0.281 in [1]; 0.0253 in [2]; 0.0388 in [3]; 0.88 in experiment [4]; 0.0241 in experiment [5]; 1.44 in experiment [6]. In addition, the composite z-score in [7] is 1.12; in [9], -0.0353; in experiment [10], -0.0994; in [11], 0.616; in experiment [15], 1.59; in [17] it was -0.186. Moreover, the composite z-score in experiment [18] is 0.379; in experiment [19], -0.165; in [20], -0.125. The z-score in experiment [8] was 1.24 (inactive); in experiment [12], -0.57 (inactive); in experiment [13] it was 0.232 (inactive); in experiment [14], 0.407 (inactive); in experiment [16], 0.812 (inactive).

Take `CCN1C(=O)[C@H]2[C@H]3[C@H](O)[C@H](O)CC(=NO[C@@H](C)c4cc(-c5c(C)cc(C)cc5C)no4)[C@@H]3CC[C@H]2C1=O`: the composite z-score is -0.558 in experiment [1]; 1.13 in experiment [2]; -0.0243 in experiment [3]; 0.624 in [4]; 0.817 in experiment [5]; 1.08 in experiment [6]. The composite z-score was 1.04 in [7]; 0.544 in experiment [9]; -0.225 in experiment [10]; 1.55 in [11]; 2 in experiment [15]; -0.0283 in experiment [17]. The results for the composite z-score in [18], in [19] and in [20] were 0.529, 0.994 and 0.123, respectively. The z-score in [8] was 0.998 (inactive); in [12] it was -0.393 (inactive); in [13], -1.15 (inactive); in [14] it was -0.875 (inactive); in experiment [16] it was 1.16 (inactive).

As for `CO[C@H]1COC(=O)[C@H](C)COC(=O)[C@@H](OCc2ccccc2)C=C[C@@H]1C`, the composite z-score in experiment [1] is -0.411; in [2], 0.0756; in experiment [3], -0.178; in experiment [4] it was 0.0844; in experiment [5], -0.501; in experiment [6], -0.319. For the same compound, the composite z-score is -0.365 in experiment [7]; 1.27 in [9]; 0.449 in [10]; 0.855 in experiment [11]; -0.198 in experiment [15]; -0.241 in experiment [17]. Moreover, the results for the composite z-score in experiment [18], in experiment [19] and in experiment [20] were 1, -0.732 and -0.188, respectively. Further, the z-score in [8] is -0.224 (inactive); in experiment [12] it was 0.138 (inactive); in experiment [13] it was -1.28 (inactive); in experiment [14], -0.876 (inactive); in experiment [16], 0.554 (inactive).

The values above are taken from PubChem BioAssay.
